The values that follow come from PubChem BioAssay (NCI).

Structures are written as SMILES. About 79,000 compounds went through this panel and 15% of them were active in at least one assay; those are over-represented in the sample as a whole. The source made the active and inactive calls. Cut-off read from the data, not from the text of the source: active = growth inhibition above about 70%; inactive = the rest.

The nature of this experiment: NCI Yeast Anticancer Drug Screen. Data for the cln2 rad14 strain (AID 165).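 Note: 0% = growth equal to vehicle treated cultures.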 As to conditions: S. cerevisiae cln2 rad14 strain, at 50.0 µM (retest, dose inferred, filed as 5.0), active compounds read high. The method in brief: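 Compounds are applied to the cln2 rad14 yeast strain, and growth is then compared with that of vehicle-treated cultures to give inhibition.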
With `CCCCN(CCC(=O)O)c1ccc(/C=C\c2ccnc3ccccc23)cc1`, the growth inhibition is 82% (active).

For the compound `CC1CC(N)=NC1C(=O)NCCC#N` (centres undefined), the growth inhibition is 2% (inactive).

As to `O=C(CC1(O)CCCCC1)OC1CCCC1`, the growth inhibition is 19% (inactive).

`CN(C)c1nc(-c2ccccc2)cc(-c2ccc(O)cc2)n1`: the growth inhibition was 48% (inactive).

In the case of `Oc1cc(C(c2ccccc2)c2ccccc2)c2ccccc2c1O`, the growth inhibition is 0% (inactive).

Consider `C(=P(c1ccccc1)(c1ccccc1)c1ccccc1)[P+](c1ccccc1)(c1ccccc1)c1ccccc1`, for which the growth inhibition was 99% (active).

On to `COC(=O)c1ccc(CCc2cc(O)ccc2O)cc1`, for which the growth inhibition is 99% (active).

Regarding `CCCCCCCCCCN`, the growth inhibition was 19% (inactive).

As for `CC[N-]c1nncs1.CC[N-]c1nncs1.CC[N-]c1nncs1.CC[N-]c1nncs1.[Cl][Rh][Cl]`, the growth inhibition was 77% (active).

With `CC(C)C1=CC23CCC4C(C)(C(=O)O)CCCC4(C)C2CC1CC3C#N` (centres undefined), the growth inhibition was 57% (inactive).

`COc1ccc(/C(Cl)=C(\C=O)c2ccc(Cl)cc2)cc1`: the growth inhibition was 26% (inactive).

Consider `CCOC(=O)Cc1csc(/N=C\c2c(O)c3ccccc3oc2=O)n1`, for which the growth inhibition is 21% (inactive).

For the compound `Cc1cccc(/C=N/NC(=S)Nc2ccccc2)n1`, the growth inhibition is 99% (active).

For `Nc1nn2c(C(Br)Br)cc(C(Br)Br)nc2c1[N+](=O)[O-]`, the growth inhibition was 99% (active).

For `c1ccc2nc3ccccc3nc2c1`, the growth inhibition was 36% (inactive).

In the case of `O=c1ccc2nc3ccccc3ccc-2c1`, the growth inhibition was -58% (inactive).

In the case of `C=CCOCC(C)OC(=O)C(C)C` (centres undefined), the growth inhibition was -62% (inactive).

`CCCCCCOC(=O)CCC(=O)OCCCCCC`: the growth inhibition was 23% (inactive).

Consider `CC(=O)C(C(C)=O)C1C=CC=CC=C1`, for which the growth inhibition was 77% (active).

With `CCCOC(=O)CCCC(=O)N(CC)CC`, the growth inhibition is 0% (inactive).

For the compound `CCOC(=O)C(=O)CC1=Nc2ccccc2SC(c2cccc(C)c2)C1` (centres undefined), the growth inhibition is 86% (active).

With `COc1cc2c(c(-c3cn(C)c4ccccc34)c1OC)OCO2`, the growth inhibition is 1% (inactive).

For `COC(=O)c1c(C)cccc1C1CN=NC12Cc1ccc(C)c(C)c1C2=O` (centres undefined), the growth inhibition is 44% (inactive).

For `CCCCCCCCCCC(=O)CC(=O)c1c(O)cccc1O`, the growth inhibition was 12% (inactive).

Regarding `CCCCCCNC(=S)N/N=C(\C)c1ccccn1`, the growth inhibition was 95% (active).

Take `Oc1ccc(N=Nc2ccc(Cl)cc2)cc1O`: the growth inhibition was 97% (active).

In the case of `CCO/C=C1\N=C(C(O)(c2ccc(Cl)cc2)c2ccc(Cl)cc2)OC1=O`, the growth inhibition is -1% (inactive).

In the case of `Clc1ccc(CN2COc3c(ccc4cccnc34)C2)cc1`, the growth inhibition was 97% (active).

With `Cc1nc(C(N)=S)sc1/C(CC(=O)C(=O)Nc1cccc2ccc(O)cc12)=N\NC(=O)c1ccncc1`, the growth inhibition was 33% (inactive).

Consider `Nc1ncc(C(=O)c2ccccc2)cc1[N+](=O)[O-]`, for which the growth inhibition is -22% (inactive).

Turning to `O=C1C2C3C=CC(C3)C2C(=O)C2C3C=CC(C3)C12` (centres undefined), the growth inhibition was 95% (active).

In the case of `CCCCOC(=O)c1cnc[nH]c1=O`, the growth inhibition is 3% (inactive).

Regarding `N#CC(c1ccc(Cl)cc1)c1ccc([N+](=O)[O-])cc1` (centres undefined), the growth inhibition was 53% (inactive).

In the case of `CN(C)C(N)=NC#N`, the growth inhibition is 54% (inactive).

As to `CCCCc1c(O)c(N=NC(=O)C[n+]2ccccc2)c2ccccc2c1O`, the growth inhibition is -3% (inactive).

Consider `CCOC(=O)C(=O)Nc1nc2c(s1)C(=O)c1ccccc1C2=O`, for which the growth inhibition was 89% (active).

`COc1ccc(C(=O)Nc2ccccc2[N+](=O)[O-])cc1`: the growth inhibition is 5% (inactive).

Turning to `COc1ccccc1NC(=O)/C(=C/n1c(=S)sc2ccccc21)C(C)=O`, the growth inhibition was 17% (inactive).

For the compound `Cc1ccc(C)c(C(=O)/C=C/C(=O)O)c1`, the growth inhibition was 99% (active).
